For 40 molecules, growth yield results are on record in the supplement of paper PMC8007513.

The test system of this test is Trichoderma virens ATCC 9645. Put plainly: growth yield (OD600) with compound + IPBC relative to untreated control; higher = less growth inhibition. The following applies: compound concentration: 100 uM, IPBC concentration: 200 ng/ml. Put shortly:
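Trichoderma virens ATCC 9645 spores, from potato dextrose agar plates grown for 7 days, were brought to 15,000 spores ml^−1 in potato dextrose broth and dispensed as 100 μl aliquots into 96-well plates. Each aliquot received library compounds at 100 μM final, with or without a biocide at 200 ng ml^−1, before growth at 30 °C and OD600 readings on a BioTek EL800 at 40 h and 72 h. Growth is expressed relative to the control containing neither agent and represents means of duplicate screens.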

Structures can show the parent of a compound that is named as a salt. ± gives the standard error. Hit rate of the full screen: of about 1,300 compounds, about 130 (10%) showed an effect of 50% or more. Only a selection was taken, and strong results are over-represented in it overall.

As to `COc1ccccc1Oc1c(NS(=O)(=O)c2ccc(C(C)(C)C)cc2)nc(-c2ncccn2)nc1OCCO` [Bosentan] + CCCCNC(=O)OCC#CI [3-iodo-2-propynyl butylcarbamate (IPBC)], the growth yield amounted to 117 ± 2.4% (40 h) and 114 ± 5.8% (72 h).
On the same counts, the results for `Clc1ccc2c(c1)C(N1CCNCC1)=Nc1ccccc1O2` [Amoxapine] + CCCCNC(=O)OCC#CI [3-iodo-2-propynyl butylcarbamate (IPBC)] are 81.3 ± 6% and 99.9 ± 7%.
As for `CCOC(=O)[C@@](C)(N)Cc1ccc(O)c(O)c1` [Methyldopate hydrochloride] + CCCCNC(=O)OCC#CI [3-iodo-2-propynyl butylcarbamate (IPBC)], the growth yield is, setting by setting: (40 h) 110 ± 6%; (72 h) 106 ± 6.2%.
As to `CC12CC3CC(C)(C1)CC(N)(C3)C2` [Memantine Hydrochloride] + CCCCNC(=O)OCC#CI [3-iodo-2-propynyl butylcarbamate (IPBC)], the growth yield by setting is: (40 h) 109 ± 3%; (72 h) 108 ± 4.2%.
On the same counts, the results for `CC(C)(C)NC[C@H](O)COc1ccccc1C1CCCC1` [Penbutolol sulfate] + CCCCNC(=O)OCC#CI [3-iodo-2-propynyl butylcarbamate (IPBC)] are 74.8 ± 6.2% and 91.56 ± 0.73%.
As for `O=C1CCC(N2C(=O)c3ccccc3C2=O)C(=O)N1` (stereo not given) [Thalidomide] + CCCCNC(=O)OCC#CI [3-iodo-2-propynyl butylcarbamate (IPBC)], the growth yield was found to be 95.3 ± 3.2% (40 h) and 101 ± 4.4% (72 h).
The corresponding values for `Cc1cccc(C)c1NC(=O)CN1CCN(CCCC(c2ccc(F)cc2)c2ccc(F)cc2)CC1` [Lidoflazine] + CCCCNC(=O)OCC#CI [3-iodo-2-propynyl butylcarbamate (IPBC)] are 10.3 ± 1.1% and 78.6 ± 7.7%.
The corresponding values for `O=C1NCN(c2ccccc2)C12CCN(CCCC(c1ccc(F)cc1)c1ccc(F)cc1)CC2` [Fluspirilen] + CCCCNC(=O)OCC#CI [3-iodo-2-propynyl butylcarbamate (IPBC)] are 99.4 ± 6.3% and 118 ± 4.2%.
`COc1ccccc1OCC(O)CN1CCN(CC(=O)Nc2c(C)cccc2C)CC1` (stereo not given) [Ranolazine] + CCCCNC(=O)OCC#CI [3-iodo-2-propynyl butylcarbamate (IPBC)]: the growth yield is, setting by setting: (40 h) 89.7 ± 2.4%; (72 h) 94.2 ± 2.7%.
With `CO/N=C1\CN(c2nc3c(cc2F)c(=O)c(C(=O)O)cn3C2CC2)CC1CN` (stereo not given) [Gemifloxacin mesylate] + CCCCNC(=O)OCC#CI [3-iodo-2-propynyl butylcarbamate (IPBC)], the growth yield by setting is: (40 h) 103 ± 17%; (72 h) 104 ± 11%.
On the same counts, the results for `CNCC(O)c1ccc(OC(=O)C(C)(C)C)c(OC(=O)C(C)(C)C)c1` (stereo not given) [Dipivefrin hydrochloride] + CCCCNC(=O)OCC#CI [3-iodo-2-propynyl butylcarbamate (IPBC)] are 79.4 ± 1.3% and 88.83 ± 0.1%.
For the molecule `C[C@]12CCC(=O)C(O)=C1CC[C@@H]1[C@@H]2CC[C@]2(C)C(=O)CC[C@@H]12` [Formestane] + CCCCNC(=O)OCC#CI [3-iodo-2-propynyl butylcarbamate (IPBC)], the growth yield by setting is: (40 h) 71.5 ± 3.8%; (72 h) 91.2 ± 1.1%.
On the same counts, the results for `N[C@@H]1CONC1=O` [D-cycloserine] + CCCCNC(=O)OCC#CI [3-iodo-2-propynyl butylcarbamate (IPBC)] are 86.2 ± 1.1% and 90.3 ± 1.8%.
The corresponding values for `CCCCCNC(=N)N/N=C/c1c[nH]c2ccc(OC)cc12` [Tegaserod maleate] + CCCCNC(=O)OCC#CI [3-iodo-2-propynyl butylcarbamate (IPBC)] are 5.4% and 5.24 ± 0.21%.
On the same counts, the results for `COc1ccc2[nH]cc(CCNC(C)=O)c2c1` [Melatonin] + CCCCNC(=O)OCC#CI [3-iodo-2-propynyl butylcarbamate (IPBC)] are 82.9 ± 4.1% and 92.3 ± 4%.
On to `CC(C)(C)NCC(O)COc1cccc2c1CC(O)C(O)C2` (stereo not given) [Nadolol] + CCCCNC(=O)OCC#CI [3-iodo-2-propynyl butylcarbamate (IPBC)], for which the growth yield worked out at 102 ± 19% (40 h) and 100 ± 10% (72 h).
The corresponding values for `c1ccc2[nH]c(-c3cscn3)nc2c1` [Tiabendazole] + CCCCNC(=O)OCC#CI [3-iodo-2-propynyl butylcarbamate (IPBC)] are 4.7652 ± 1.4e-15% and 3.3561 ± 1.3e-15%.
On the same counts, the results for `O=c1n(CCCN2CCN(c3cccc(Cl)c3)CC2)nc2ccccn12` [Trazodone hydrochloride] + CCCCNC(=O)OCC#CI [3-iodo-2-propynyl butylcarbamate (IPBC)] are 51 ± 1.1% and 86.1 ± 0.94%.
On the same counts, the results for `CN(C)CCCN1c2ccccc2CCc2ccc(Cl)cc21` [Clomipramine hydrochloride] + CCCCNC(=O)OCC#CI [3-iodo-2-propynyl butylcarbamate (IPBC)] are 59.6 ± 1.4% and 93.2 ± 2%.
Take `CN1CCN(CCCN2c3ccccc3Sc3ccc(S(=O)(=O)N(C)C)cc32)CC1` [Thioproperazine dimesylate] + CCCCNC(=O)OCC#CI [3-iodo-2-propynyl butylcarbamate (IPBC)]: the growth yield reads like this: (40 h) 37.8 ± 0.95%; (72 h) 97.1 ± 5%.
The corresponding values for `CC(CN(C)C)CN1c2ccccc2Sc2ccccc21` (stereo not given) [Trimeprazine tartrate] + CCCCNC(=O)OCC#CI [3-iodo-2-propynyl butylcarbamate (IPBC)] are 71.5 ± 3.8% and 92 ± 3.9%.
On to `CN1CCCCC1CCN1c2ccccc2Sc2ccc([S+](C)[O-])cc21` (stereo not given) [Mesoridazine besylate] + CCCCNC(=O)OCC#CI [3-iodo-2-propynyl butylcarbamate (IPBC)], for which the growth yield by setting is: (40 h) 72.6 ± 2.4%; (72 h) 89.25 ± 0.52%.
On the same counts, the results for `CN(C)CCCN1c2ccccc2Sc2ccc(Cl)cc21` [Chlorpromazine hydrochloride] + CCCCNC(=O)OCC#CI [3-iodo-2-propynyl butylcarbamate (IPBC)] are 52.4 ± 4.1% and 87.2 ± 2.2%.
The corresponding values for `COc1ccc2c(c1)N(C[C@H](C)CN(C)C)c1ccccc1S2` [Methotrimeprazine maleat salt] + CCCCNC(=O)OCC#CI [3-iodo-2-propynyl butylcarbamate (IPBC)] are 76.4 ± 1.4% and 92.61 ± 0.32%.
Consider `CN1CCN(CCCN2c3ccccc3Sc3ccc(Cl)cc32)CC1` [Prochlorperazine dimaleate] + CCCCNC(=O)OCC#CI [3-iodo-2-propynyl butylcarbamate (IPBC)], for which the growth yield amounted to 3.18% (40 h) and 2.73 ± 0.21% (72 h).
On the same counts, the results for `OCCN1CCN(CCCN2c3ccccc3Sc3ccc(Cl)cc32)CC1` [Perphenazine] + CCCCNC(=O)OCC#CI [3-iodo-2-propynyl butylcarbamate (IPBC)] are 4.29 ± 0.48% and 2.94 ± 0.42%.
On the same counts, the results for `CN1CCC[C@@H]1CCO[C@](C)(c1ccccc1)c1ccc(Cl)cc1` [Clemastine fumarate] + CCCCNC(=O)OCC#CI [3-iodo-2-propynyl butylcarbamate (IPBC)] are 53.2 ± 1.8% and 92.4 ± 0.94%.
The corresponding values for `OCCN1CCN(CCCN2c3ccccc3C=Cc3ccccc32)CC1` [Opipramol dihydrochloride] + CCCCNC(=O)OCC#CI [3-iodo-2-propynyl butylcarbamate (IPBC)] are 69.57 ± 0.64% and 92.4 ± 3%.
Consider `CSc1ccc2c(c1)N(CCC1CCCCN1C)c1ccccc1S2` (stereo not given) [Thioridazine hydrochloride] + CCCCNC(=O)OCC#CI [3-iodo-2-propynyl butylcarbamate (IPBC)], for which the growth yield reads like this: (40 h) 3.81 ± 0.64%; (72 h) 2.94 ± 0.21%.
The corresponding values for `CCCCC[C@H](O)/C=C/[C@H]1[C@H](O)CC(=O)[C@@H]1CCCCCCC(=O)O` [Alprostadil] + CCCCNC(=O)OCC#CI [3-iodo-2-propynyl butylcarbamate (IPBC)] are 108 ± 3.3% and 107 ± 2.8%.
The corresponding values for `Cc1ncc([N+](=O)[O-])n1CC(C)O` (stereo not given) [Secnidazole] + CCCCNC(=O)OCC#CI [3-iodo-2-propynyl butylcarbamate (IPBC)] are 95.9 ± 13% and 94.5 ± 9.8%.
On the same counts, the results for `N=C(N)NC(=O)Cc1c(Cl)cccc1Cl` [Guanfacine hydrochloride] + CCCCNC(=O)OCC#CI [3-iodo-2-propynyl butylcarbamate (IPBC)] are 79.9 ± 4.3% and 90.7 ± 3.7%.
`O=C1[C@H]2CCCC[C@H]2C(=O)N1CCCCN1CCN(c2nsc3ccccc23)CC1` [Perospirone] + CCCCNC(=O)OCC#CI [3-iodo-2-propynyl butylcarbamate (IPBC)]: the growth yield runs as follows: (40 h) 79.4 ± 0.95%; (72 h) 88.41 ± 0.32%.
`C[C@@H]1C[C@H]2[C@@H]3C[C@H](F)C4=CC(=O)C=C[C@]4(C)[C@@]3(F)[C@@H](O)C[C@]2(C)[C@@]1(O)C(=O)COC(=O)C(C)(C)C` [Flumethasone pivalate] + CCCCNC(=O)OCC#CI [3-iodo-2-propynyl butylcarbamate (IPBC)]: the growth yield is, setting by setting: (40 h) 90.9 ± 2.5%; (72 h) 90.3 ± 2%.
Take `CN(CCCN1c2ccccc2CCc2ccccc21)CC(=O)c1ccc(Cl)cc1` [Lofepramine] + CCCCNC(=O)OCC#CI [3-iodo-2-propynyl butylcarbamate (IPBC)]: the growth yield came out at 78.31 ± 0.48% (40 h) and 91.7 ± 1.3% (72 h).
The corresponding values for `CCN[C@H]1CN(CCCOC)S(=O)(=O)c2sc(S(N)(=O)=O)cc21` [Brinzolamide] + CCCCNC(=O)OCC#CI [3-iodo-2-propynyl butylcarbamate (IPBC)] are 76.1 ± 0.79% and 86.31 ± 0.32%.
The corresponding values for `CC(N/C(=N\C#N)Nc1ccncc1)C(C)(C)C` (stereo not given) [Pinacidil] + CCCCNC(=O)OCC#CI [3-iodo-2-propynyl butylcarbamate (IPBC)] are 97.7 ± 5.9% and 102 ± 2.9%.
On the same counts, the results for `CCCCc1cc2ccccc2c(OCCN(C)C)n1` [Dimethisoquin hydrochloride] + CCCCNC(=O)OCC#CI [3-iodo-2-propynyl butylcarbamate (IPBC)] are 52.1 ± 0.64% and 82.64 ± 0.42%.
For the molecule `CC(C)c1nc(CN(C)C(=O)N[C@H](C(=O)N[C@@H](Cc2ccccc2)C[C@H](O)[C@H](Cc2ccccc2)NC(=O)OCc2cncs2)C(C)C)cs1` [Ritonavir] + CCCCNC(=O)OCC#CI [3-iodo-2-propynyl butylcarbamate (IPBC)], the growth yield reads like this: (40 h) 119 ± 1.6%; (72 h) 119 ± 1.5%.
On the same counts, the results for `O=C(O)CCC(=O)c1ccc(-c2ccccc2)cc1` [Fenbufen] + CCCCNC(=O)OCC#CI [3-iodo-2-propynyl butylcarbamate (IPBC)] are 71.5 ± 2.9% and 92.2 ± 1.8%.
